# Measurements taken from the supplement of paper PMC3842684.
# Tested on: P. falciparum NF54-pfs16-GFP early (I-III) stage gametocytes
# Test: relative % inhibition of viable gametocyte number; higher = more gametocytocidal
# Details: 5 µM; stage: early (I-III) gametocyte; incubation 72 h
# Method in brief: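 Viable gametocytes were counted by confocal imaging as elongated GFP objects carrying MitoTracker Red signal above a cut-off, after 72 h of compound exposure (5 or 0.5 µM) at 37°C in 5% CO2 and 5% O2 and overnight staining. The NF54 pfs16-GFP gametocytes had been magnet-isolated at early (I/IIa, day 2) or late (day 8) stage and plated at 10% parasitaemia, 0.1% haematocrit in 384-well poly-D-lysine imaging plates. Relative inhibition was normalised to vehicle and positive-control wells within each plate.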
row,Structure (SMILES),relative % inhibition [%]
1,Cc1sc(NC(=O)c2ccccc2)c(C(c2cccs2)N2CCN(c3ccccc3)CC2)c1C (stereo not drawn),12.8
2,CCc1ccc(Nc2cc(C)nc3nc(C)nn23)cc1,-31
3,CCOc1cc2c(cc1OCC)C(c1cc(Cl)c(O)c(OCC)c1)NCC2 (stereo not drawn),94.7
4,O=C(NC1CCN(Cc2ccccc2)CC1)c1cc2nc(-c3ccc(Cl)s3)cc(C(F)(F)F)n2n1,-15.9
5,CCCCNCC(O)(c1ccc(Cl)cc1)c1ccc(Cl)cc1,88.5
6,Cc1cc(Nc2ccc3ccccc3c2)n2ncnc2n1,3.61
7,Cc1ccc(CSCc2ccc(C(=O)NC3CC3)o2)cc1,-7.92
8,FC(F)(F)c1ccc(Nc2nnnc3ccccc23)cc1,2.85
9,COc1ccc(C(=O)Nc2ccc(Cl)cc2C(=O)Nc2ccncc2)cc1,22.3
10,CCCc1c(C)nc2ccc(Br)cc2c1O,-4.44
11,CCCCCC(=O)N1c2ccccc2N=C2CC(c3ccc(OC)c(OC)c3)CC(O)=C2C1c1ccc(C(F)(F)F)cc1 (stereo not drawn),76.3
12,Cc1ccc(F)cc1NC(=O)c1cc(Cl)ccc1Nc1ccccc1,73.8
13,Cc1ccc(Nc2nc(-c3ccccn3)cs2)cc1,93.5
